# Reference: PubChem BioAssay (Tox21)
# Results filed as inconclusive are left out. Values without a mark were called inactive. Active and inactive are the calls of the source. Calls follow the shape of the full dose curve.
# Assay: qHTS assay to identify small molecule agonists of H2AX - cell viability counter screen (AID 1224847); also: nearly all actives have a fitted effect of over 30% in size; as to activity change, negative = cytotoxicity: top concentration of the series differs between compounds
# Details: CHO-K1 viability, CellTiter-Glo luminescence, 3 h; series mostly up to 154 µM; activity change, negative = cytotoxicity: at the top concentration
# Text: National Center for Advancing Translational Sciences [NCATS]
# NIH Chemical Genomics Center [NCGC]
# U.S. Environmental Protection Agency [EPA]
# National Institutes of Environmental Health Sciences [NIEHS]
# National Toxicology Program [NTP]
# U.S. Food and Drug Administration [FDA]
# HTRF phospho-H2AX (Ser139) assay (Cisbio Bioassays, US) enables the quantitative detection of the histone variant H2AX when phosphorylated on serine 139. When double-stranded DNA breaks, either by ionizing radiation or endogenous physiological processes, H2AX becomes phosphorylated at Ser139. This phospho-Ser139 serves as a sensitive biomarker for the detection of such breaks, localizing the site of DNA repair. So, HTRF phospho-H2AX Ser139 is a pertinent assay to study genome stability, the cell cycle, DNA repair, and it serves as a biomarker for cancer, and to understand aging. Wild type CHO-K1 cells were used to identify the inducers of Phospho-H2AX Ser 139 from the Tox21 compound collections. Also cytotoxicity of the Tox21 10K compound library against the CHO-K1 cell line was tested by measuring the cell viability using CellTiter-Glo assay (Promega, Madison, WI).
# Tox21 Assay Protocol Summary:
# The CHO-K1 cells suspended in culture medium containing 10% FBS were dispensed at 1000 cells/ 3 ul/well in 1536-well white wall/solid bottom plates (Greiner Bio-One North America, NC) using a Multidrop Combi (Thermo Fisher Scientific Inc., Waltham, MA). After the assay plates were incubated at 37C overnight, 23 nl of compounds at 15 concentrations (from 5-48 columns) or positive control (from 1 to 4 columns) were transferred to the assay plates using a Pintool station (Wako, San Diego, CA) into each well resulting in a final DMSO concentration of 0.76%. After 3hr incubation at 37C, 3 uL/well CellTiter-Glo luminescent cell viability reagent (Promega Corporation, Madison, WI) was added using a Flying Reagent Dispenser (FRD) (Aurora Discovery, CA). After incubation at room temperature for 30 min, the luminescence intensity was read using a ViewLux plate reader (PerkinElmer, Waltham, MA).
# % is scaled to controls: 0 for no effect and ±100 for the full control effect; potency is read from the fitted curve at half-maximal effect.
Compound,"activity change, negative = cytotoxicity",Potency
CC(=O)C=O,0.585%,
Cc1cc(=O)[nH]c(=O)[nH]1,-3.43%,
COc1cc(C(=O)NS(=O)(=O)c2ccccc2C)ccc1Cc1cn(C)c2ccc(NC(=O)OC3CCCC3)cc12,6.75% [at 70.9 µM],
CN1[C@@H]2CC[C@H]1CC(OC(=O)C(CO)c1ccccc1)C2 (stereo not given in full),,inactive
O=C[C@H](O)[C@H](O)[C@H](O)CO,3.51%,
CC(C)CCOCCC(C)C,2.03%,
O=C1OC(=O)c2ccc3c4c(ccc1c24)C(=O)OC3=O,-1.62%,
CCCCCCCCCCCCOC(=O)c1cc(O)c(O)c(O)c1,,100 µM (active)
CC1CCCCC1,2.3%,
Cc1cncc(C)c1,0.834%,
c1ccc(Sc2ccccc2)cc1,-8.76%,
CCCC(O)C(O)CO (stereo not given),1.02%,
CCCCCCCC/C=C/CCCOC(C)=O,7.7%,
CC1(C)C(=O)N(CO)C(=O)N1CO,1.52%,
CC(C)c1cccc(C(C)C)c1N1C(=O)c2ccc(O)cc2C1=O,,80 µM (active)
Cc1ccc2ccc3cccc4ccc1c2c34,-5.32%,
CC(C)(c1cc(Br)c(O)c(Br)c1)c1cc(Br)c(O)c(Br)c1,,89.5 µM (active)
COc1ccccc1C=O,1.01%,
CCOB(OCC)OCC,-2.06%,
CC=O,,14.9 µM (active)

Compound,"activity change, negative = cytotoxicity",Potency
CC1=CP(=O)(c2ccccc2)CC1 (stereo not given),-1.55%,
CCCCCCCCCCCCCc1ccccc1,-1.18% [at 70.9 µM],
CC(C)c1ccccc1N,1.08%,
CCC(=O)OCCc1ccccc1,-0.293%,
c1ccc2c(c1)CCC2,2.77%,
CN1CCN(C2Cc3ccccc3Sc3ccc(Cl)cc32)CC1 (stereo not given),-14.5% [at 70.9 µM],
CC1=C(/C=C/C(C)=C/C=C/C(C)=C\C=O)C(C)(C)CCC1,,107 µM (active)
CCCCOC(=O)C(C)CC (stereo not given),-2.46%,
O=C(O)CC(=O)O,3.34%,
CC(=O)O[C@@H]1C[C@@H]2CC[C@@]1(C)C2(C)C,0.0895%,
C=CC/C=C/C/C=C/C/C=C/C,-0.0132%,
CCCCN(C)C,1.76%,
COc1ccc(C#N)cc1,-0.395%,
C[Si](C)(C)Cl,2.82%,
[O]=[Zr],3.07%,
COc1cccc(O)c1,0.368%,
CC1CCCNC1 (stereo not given),-3.36%,
C[Si](C)O[Si](C)C,1.41%,
CCc1c(Br)c(Br)c(Br)c(Br)c1Br,0.703%,
CCN(CC)CCCN(c1ccccc1)C1Cc2ccccc2C1,-1.29% [at 70.9 µM],
